From PubChem BioAssay AID1159580 (chemical genetic matrix, 2015)
Among all 5,500 compounds or so, about 2,000 (36%) were called active. About 18% were inconclusive and are not listed. No stated cut-off is given here; in the data, active means normalized growth mostly below about 0.91 (no sharp cut-off); inconclusive means no clear call, values can overlap the other calls; inactive means mostly above about 0.92. This is one part of the list.

Assay: chemical genetic growth profiling, strain panel (AID 1159580);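 further: tested at 20 µM; growth read once vehicle control cultures reached saturation at 30 °C; 1 = growth at the plate median or of vehicle wells; lower values mean less growth of the strain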
Details: S. cerevisiae deletion strains, growth OD
[1] = locus YAL040C, strain CLN3, active compounds read low
[2] = locus YCL061C, strain MRC1 (second series), active compounds read low
[3] = locus YDR363W, strain ESC2, active compounds read low
[4] = locus YER002W, strain NOP16, active compounds read low
[5] = locus YGR229C, strain SMI1, active compounds read low
[6] = locus YMR307W, strain GAS1, active compounds read low
[7] = locus YNL175C, strain NOP13, active compounds read low
[8] = locus YNL197C, strain WHI3, active compounds read low
[9] = locus YNL224C, strain SQS1, active compounds read low
[10] = locus YOR083W, strain WHI5 (second series), active compounds read low

Measured: normalized growth

CN[C@H](CC(C)C)C(=O)N[C@H]1C(=O)N[C@@H](CC(N)=O)C(=O)N[C@H]2C(=O)N[C@H]3C(=O)N[C@H](C(=O)N[C@H](C(=O)O)c4cc(O)cc(O)c4-c4cc3ccc4O)[C@H](O)c3ccc(c(Cl)c3)Oc3cc2cc(c3O[C@@H]2O[C@H](CO)[C@@H](O)[C@H](O)[C@H]2O[C@H]2C[C@](C)(N)[C@H](O)[C@H](C)O2)Oc2ccc(cc2Cl)[C@H]1O
inactive: [1] 0.985 | [2] 1.01 | [3] 1.01 | [4] 1.01 | [5] 1.03 | locus YMR263W, strain SAP30, active compounds read low 0.997 | [6] 1 | locus YNL153C, strain GIM3, active compounds read low 0.984 | [7] 1.01 | [8] 1.03 | [9] 0.991 | [10] 0.985

CCCN(CCC)CCc1cccc2c1CC(=O)N2
inactive: locus YAL021C, strain ccr4, active compounds read low 0.978 | locus YAL026C, strain drs2, active compounds read low 0.979 | locus YAL030W, strain snc1, active compounds read low 0.981 | [1] 1.03 | locus YBL061C, strain skt5, active compounds read low 0.963 | locus YBR009C, strain hhf1, active compounds read low 0.984 | locus YBR023C, strain chs3, active compounds read low 0.962 | locus YBR171W, strain sec66, active compounds read low 0.96 | locus YBR231C, strain swc5, active compounds read low 0.99 | locus YBR279W, strain paf1, active compounds read low 0.977 | locus YCL011C, strain gbp2, active compounds read low 0.981 | locus YCL016C, strain dcc1, active compounds read low 0.964 | [2] 0.997 | locus YCL061C, strain MRC1, active compounds read low 0.965 | locus YCL069W, strain vba3, active compounds read low 0.966 | locus YCR088W, strain abp1, active compounds read low 0.969 | locus YDL005C, strain med2, active compounds read low 0.977 | locus YDL040C, strain nat1, active compounds read low 0.977 | locus YDR001C, strain nth1, active compounds read low 0.968 | locus YDR069C, strain doa4, active compounds read low 0.983 | locus YDR137W, strain rgp1, active compounds read low 0.951 | locus YDR159W, strain sac3, active compounds read low 0.966 | locus YDR195W, strain ref2 0.949 | locus YDR297W, strain sur2, active compounds read low 0.978 | locus YDR334W, strain swr1, active compounds read low 0.954 | locus YDR335W, strain msn5, active compounds read low 0.969 | [3] 1.03 | locus YDR392W, strain spt3, active compounds read low 0.96 | locus YEL003W, strain gim4, active compounds read low 0.973 | locus YEL037C, strain rad23, active compounds read low 0.971 | locus YEL061C, strain CIN8 (second series), active compounds read low 0.981 | [4] 1.02 | locus YER015W, strain faa2, active compounds read low 0.987 | locus YER016W, strain bim1, active compounds read low 0.975 | locus YER111C, strain swi4, active compounds read low 0.955 | locus YER155C, strain BEM2 (second series), active compounds read low 0.959 | locus YFR010W, strain ubp6, active compounds read low 0.967 | locus YGL167C, strain pmr1, active compounds read low 0.963 | locus YGL173C, strain kem1, active compounds read low 0.969 | locus YGL227W, strain vid30, active compounds read low 0.972 | locus YGL240W, strain doc1, active compounds read low 0.991 | locus YGL253W, strain hxk2, active compounds read low 0.993 | locus YGR078C, strain PAC10, active compounds read low 0.988 | [5] 1.04 | locus YHR013C, strain ard1, active compounds read low 0.94 | locus YHR027C, strain rpn1, active compounds read low 0.959 | locus YHR030C, strain SLT2, active compounds read low 0.947 | locus YHR079C, strain IRE1, active compounds read low 0.941 | locus YHR142W, strain chs7, active compounds read low 0.952 | locus YJL092W, strain hpr5, active compounds read low 0.966 | locus YJL095W, strain BCK1 (second series), active compounds read low 0.972 | locus YJL095W, strain BCK1, active compounds read low 1.01 | locus YJL115W, strain asf1, active compounds read low 0.958 | locus YJL129C, strain trk1, active compounds read low 0.973 | locus YJL154C, strain vps35, active compounds read low 0.974 | locus YJL164C, strain tpk1, active compounds read low 0.981 | locus YJL166W, strain qcr8, active compounds read low 0.988 | locus YJL187C, strain SWE1, active compounds read low 0.976 | locus YJR066W, strain TOR1, active compounds read low 0.94 | locus YJR075W, strain HOC1, active compounds read low 1.01 | locus YKL160W, strain elf1, active compounds read low 0.978 | locus YKR026C, strain gcn3, active compounds read low 0.968 | locus YKR091W, strain srl3, active compounds read low 0.983 | locus YLL001W, strain dnm1, active compounds read low 0.977 | locus YLL026W, active compounds read low 0.981 | locus YLL041C, strain sdh2, active compounds read low 0.974 | locus YLR027C, strain aat2, active compounds read low 0.972 | locus YLR113W, strain HOG1, active compounds read low 1.03 | locus YLR221C, strain rsa3, active compounds read low 0.975 | locus YLR258W, strain gsy2, active compounds read low 0.979 | locus YLR262C, strain YPT6 (second series), active compounds read low 0.976 | locus YLR320W, strain mms22, active compounds read low 0.969 | locus YLR342W, strain FKS1, active compounds read low 0.981 | locus YLR357W, strain rsc2, active compounds read low 0.961 | locus YLR370C, strain arc18, active compounds read low 0.96 | locus YLR384C, strain iki3, active compounds read low 0.969 | locus YML120C, strain ndi1, active compounds read low 0.972 | locus YMR058W, strain fet3, active compounds read low 0.977 | locus YMR125W, strain sto1, active compounds read low 0.967 | locus YMR129W, active compounds read low 0.969 | locus YMR205C, strain PFK2, active compounds read low 0.965 | locus YMR231W, strain pep5, active compounds read low 0.975 | [6] 0.95 | locus YNL071W, strain lat1, active compounds read low 0.984 | locus YNL128W, strain TEP1, active compounds read low 0.989 | [7] 1.01 | locus YNL183C, strain NPR1, active compounds read low 0.966 | [8] 0.999 | locus YNL209W, strain ssb2, active compounds read low 0.97 | [9] 0.988 | locus YNL248C, strain rpa49, active compounds read low 0.955 | locus YNL322C, strain KRE1 (second series), active compounds read low 0.985 | locus YNL322C, strain KRE1, active compounds read low 1.01 | locus YNR049C, strain mso1, active compounds read low 0.966 | locus YOR001W, strain rrp6, active compounds read low 0.972 | locus YOR070C, strain gyp1, active compounds read low 0.974 | locus YOR080W, strain dia2, active compounds read low 0.957 | [10] 1 | locus YOR083W, strain WHI5, active compounds read low 0.975 | locus YOR106W, strain vam3, active compounds read low 0.977 | locus YOR231W, strain MKK1, active compounds read low 0.978 | locus YOR265W, strain rbl2, active compounds read low 0.972 | locus YOR270C, strain vph1, active compounds read low 0.944 | locus YOR290C, strain snf2, active compounds read low 0.953 | locus YPL051W, strain arl3, active compounds read low 0.975 | locus YPL078C, strain atp4, active compounds read low 0.969 | locus YPL106C, strain sse1, active compounds read low 0.99 | locus YPL240C, strain hsp82, active compounds read low 0.976 | locus YPL241C, strain CIN2, active compounds read low 1 | locus YPL256C, strain CLN2, active compounds read low 0.943
